# Experimental data as given in PMC7862700, “An all-to-all approach to the identification of sequence-specific readers for epigenetic DNA modifications on cytosine”.
# How the values were obtained:
# Test in all cases: DAPPL (digital affinity profiling via proximity ligation, sequencing); 10 mM Tris-HCl pH 7.5, 50 mM NaCl, 1 mM DTT, 4% glycerol, room temperature, 30 min; GST-TFs on glutathione beads, 16-mer random dsDNA library, 0.1% formaldehyde crosslink after washing; high values mean tight binding
# FLI1 = target: T1, FLI1 (Homo sapiens, UniProt Q01543 1-452); settings: protein: recombinant; tags: N-terminal GST; dsDNA, one strand shown
# T1 sequence: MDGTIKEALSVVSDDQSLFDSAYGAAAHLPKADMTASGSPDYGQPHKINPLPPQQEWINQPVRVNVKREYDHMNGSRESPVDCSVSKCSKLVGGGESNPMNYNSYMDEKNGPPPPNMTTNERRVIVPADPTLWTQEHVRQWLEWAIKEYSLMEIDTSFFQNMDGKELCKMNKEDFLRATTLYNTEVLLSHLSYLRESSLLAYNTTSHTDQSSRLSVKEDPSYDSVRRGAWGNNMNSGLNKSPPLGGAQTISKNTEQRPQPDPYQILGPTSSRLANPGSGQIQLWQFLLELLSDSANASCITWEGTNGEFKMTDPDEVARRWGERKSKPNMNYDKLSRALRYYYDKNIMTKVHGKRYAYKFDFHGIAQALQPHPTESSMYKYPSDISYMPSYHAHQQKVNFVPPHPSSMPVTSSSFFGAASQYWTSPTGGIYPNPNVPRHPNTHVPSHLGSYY
# How it was run: (§1)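 Binding signal is each hexamer's read frequency for a factor divided by its frequency in the tag-only sample. The factors were GST-fused human transcription factors from yeast, captured on glutathione beads, DNA-barcoded and pooled with that sample. Pools were incubated with 200 nmole of a random double-stranded 16-mer DNA library in Tris/NaCl/DTT/glycerol buffer at room temperature for 30 min, then washed, crosslinked with 0.1% formaldehyde, proximity-ligated with BsaI/T4 ligase (1 h, 37 °C), PCR-amplified and sequenced on an Illumina NextSeq500.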
# ELK1 = target: T2, ELK1 (Homo sapiens, UniProt P19419 1-428); settings: protein: recombinant; tags: N-terminal GST; dsDNA, one strand shown
# T2 sequence: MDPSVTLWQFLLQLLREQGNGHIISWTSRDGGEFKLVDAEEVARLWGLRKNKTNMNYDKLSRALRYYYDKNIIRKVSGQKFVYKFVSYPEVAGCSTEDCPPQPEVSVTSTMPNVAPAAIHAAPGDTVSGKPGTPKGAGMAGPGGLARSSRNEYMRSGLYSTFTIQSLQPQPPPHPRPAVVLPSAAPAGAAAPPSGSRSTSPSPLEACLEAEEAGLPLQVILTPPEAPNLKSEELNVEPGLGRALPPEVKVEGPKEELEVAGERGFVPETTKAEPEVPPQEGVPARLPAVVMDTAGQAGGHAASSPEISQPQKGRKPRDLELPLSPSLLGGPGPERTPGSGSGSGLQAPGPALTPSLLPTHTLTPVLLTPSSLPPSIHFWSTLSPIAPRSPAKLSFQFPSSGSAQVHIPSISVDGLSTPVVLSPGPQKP
# How it was run: as §1
# GABPA = target: T3, GABPA (Homo sapiens, UniProt Q06546 1-454); settings: protein: recombinant; tags: N-terminal GST; dsDNA, one strand shown
# T3 sequence: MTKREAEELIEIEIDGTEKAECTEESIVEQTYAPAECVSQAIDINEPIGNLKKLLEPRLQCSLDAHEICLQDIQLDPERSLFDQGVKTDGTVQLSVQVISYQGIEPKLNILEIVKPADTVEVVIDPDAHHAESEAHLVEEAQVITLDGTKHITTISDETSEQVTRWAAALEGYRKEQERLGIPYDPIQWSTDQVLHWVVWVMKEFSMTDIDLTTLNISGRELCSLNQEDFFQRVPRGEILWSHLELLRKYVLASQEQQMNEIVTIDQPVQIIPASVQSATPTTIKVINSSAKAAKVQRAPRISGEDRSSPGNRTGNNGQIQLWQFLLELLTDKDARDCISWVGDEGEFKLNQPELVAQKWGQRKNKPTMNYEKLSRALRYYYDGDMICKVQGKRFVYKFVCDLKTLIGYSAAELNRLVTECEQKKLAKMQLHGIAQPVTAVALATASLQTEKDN
# How it was run: as §1
# ERG = target: T4, ERG (Homo sapiens, UniProt P11308 1-479); settings: protein: recombinant; tags: N-terminal GST; dsDNA, one strand shown
# T4 sequence: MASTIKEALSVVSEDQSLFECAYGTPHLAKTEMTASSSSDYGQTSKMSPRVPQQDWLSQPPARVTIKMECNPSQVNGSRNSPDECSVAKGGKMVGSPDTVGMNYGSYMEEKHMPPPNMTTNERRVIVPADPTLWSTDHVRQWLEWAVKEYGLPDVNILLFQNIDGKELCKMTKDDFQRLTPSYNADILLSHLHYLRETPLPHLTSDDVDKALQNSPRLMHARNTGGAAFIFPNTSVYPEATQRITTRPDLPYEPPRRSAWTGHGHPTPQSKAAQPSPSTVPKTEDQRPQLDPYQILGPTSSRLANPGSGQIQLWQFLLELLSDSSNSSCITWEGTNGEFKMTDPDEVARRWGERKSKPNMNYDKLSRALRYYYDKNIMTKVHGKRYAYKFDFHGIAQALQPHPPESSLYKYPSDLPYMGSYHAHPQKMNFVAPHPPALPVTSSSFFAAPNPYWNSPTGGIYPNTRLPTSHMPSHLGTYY
# How it was run: as §1
# ELF1 = ELF1 (Homo sapiens, UniProt P32519 1-619); settings: protein: recombinant; tags: N-terminal GST; dsDNA, one strand shown
# How it was run: as §1
# EHF = target: T5, EHF (Homo sapiens, UniProt Q9NZC4 1-300); settings: protein: recombinant; tags: N-terminal GST; dsDNA, one strand shown
# T5 sequence: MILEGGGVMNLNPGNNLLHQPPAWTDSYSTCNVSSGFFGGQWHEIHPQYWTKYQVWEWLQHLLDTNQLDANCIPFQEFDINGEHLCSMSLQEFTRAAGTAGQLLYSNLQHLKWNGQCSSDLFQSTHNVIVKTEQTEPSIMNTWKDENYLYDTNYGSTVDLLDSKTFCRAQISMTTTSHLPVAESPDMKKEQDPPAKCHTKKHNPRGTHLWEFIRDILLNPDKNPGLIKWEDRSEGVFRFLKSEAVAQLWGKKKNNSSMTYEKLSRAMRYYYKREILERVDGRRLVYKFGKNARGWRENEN
# How it was run: as §1
# SPI1 = SPI1 (Homo sapiens, UniProt P17947 1-270); settings: protein: recombinant; tags: N-terminal GST; dsDNA, one strand shown
# How it was run: as §1
# SPIB = SPIB (Homo sapiens, UniProt Q01892 1-262); settings: protein: recombinant; tags: N-terminal GST; dsDNA, one strand shown
# How it was run: as §1
# ELK3 = target: T6, ELK3 (Homo sapiens, UniProt P41970 1-407); settings: protein: recombinant; tags: N-terminal GST; dsDNA, one strand shown
# T6 sequence: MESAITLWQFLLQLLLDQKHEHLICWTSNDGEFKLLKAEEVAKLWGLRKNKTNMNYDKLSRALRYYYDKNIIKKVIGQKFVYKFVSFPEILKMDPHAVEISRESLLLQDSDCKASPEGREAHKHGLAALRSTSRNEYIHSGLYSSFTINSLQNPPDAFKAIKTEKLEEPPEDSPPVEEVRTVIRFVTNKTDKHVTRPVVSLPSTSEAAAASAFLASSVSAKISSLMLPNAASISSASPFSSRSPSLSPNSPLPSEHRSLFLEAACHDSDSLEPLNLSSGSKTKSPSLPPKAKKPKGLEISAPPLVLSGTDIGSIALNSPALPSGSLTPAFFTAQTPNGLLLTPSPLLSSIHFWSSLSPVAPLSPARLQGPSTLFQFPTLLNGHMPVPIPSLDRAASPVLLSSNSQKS
# How it was run: as §1
# FEV = target: T7, FEV (Homo sapiens, UniProt Q99581 1-238); settings: protein: recombinant; tags: N-terminal GST; dsDNA, one strand shown
# T7 sequence: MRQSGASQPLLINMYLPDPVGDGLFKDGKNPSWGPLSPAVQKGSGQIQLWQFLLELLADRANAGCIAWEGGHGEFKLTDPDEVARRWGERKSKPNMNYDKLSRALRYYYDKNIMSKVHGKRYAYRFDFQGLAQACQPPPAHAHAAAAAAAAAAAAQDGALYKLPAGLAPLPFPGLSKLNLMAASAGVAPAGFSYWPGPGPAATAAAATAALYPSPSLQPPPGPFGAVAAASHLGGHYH
# How it was run: as §1
# ETV5 = ETV5 (Homo sapiens, UniProt P41161 1-510); settings: protein: recombinant; tags: N-terminal GST; dsDNA, one strand shown
# How it was run: as §1
# HSF1 = HSF1 (Homo sapiens, UniProt Q00613 1-529); settings: protein: recombinant; tags: N-terminal GST; chain copies: 3; dsDNA, one strand shown
# How it was run: as §1
# SPIC = target: T8, SPIC (Homo sapiens, UniProt Q8N5J4 1-248); settings: protein: recombinant; tags: N-terminal GST; dsDNA, one strand shown
# T8 sequence: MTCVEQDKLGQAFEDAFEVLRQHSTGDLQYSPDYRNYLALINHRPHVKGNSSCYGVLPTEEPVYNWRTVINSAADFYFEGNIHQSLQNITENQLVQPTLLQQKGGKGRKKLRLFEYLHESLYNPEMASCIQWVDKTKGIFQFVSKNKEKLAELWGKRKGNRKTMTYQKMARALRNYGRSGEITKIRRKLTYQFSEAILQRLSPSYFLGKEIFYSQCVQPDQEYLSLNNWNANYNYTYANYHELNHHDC
# How it was run: as §1
# ELF4 = ELF4 (Homo sapiens, UniProt Q99607 1-663); settings: protein: recombinant; tags: N-terminal GST; dsDNA, one strand shown
# How it was run: as §1
# ELK4 = target: T9, ELK4 (Homo sapiens, UniProt P28324-2 1-405); settings: protein: recombinant; tags: N-terminal GST; dsDNA, one strand shown
# T9 sequence: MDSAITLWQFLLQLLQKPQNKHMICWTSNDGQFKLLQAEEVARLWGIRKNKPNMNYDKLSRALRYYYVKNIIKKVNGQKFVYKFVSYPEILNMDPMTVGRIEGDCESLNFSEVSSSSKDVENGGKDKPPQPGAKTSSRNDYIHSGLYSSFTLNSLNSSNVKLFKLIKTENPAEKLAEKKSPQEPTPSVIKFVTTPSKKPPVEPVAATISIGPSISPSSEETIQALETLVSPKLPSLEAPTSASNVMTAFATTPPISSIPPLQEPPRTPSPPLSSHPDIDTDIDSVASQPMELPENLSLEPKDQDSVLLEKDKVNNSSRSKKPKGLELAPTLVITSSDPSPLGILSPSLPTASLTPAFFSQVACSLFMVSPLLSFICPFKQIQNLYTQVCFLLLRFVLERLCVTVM
# How it was run: as §1
# ETV2 = target: T10, ETV2 (Homo sapiens, UniProt O00321 1-342); settings: protein: recombinant; tags: N-terminal GST; dsDNA, one strand shown
# T10 sequence: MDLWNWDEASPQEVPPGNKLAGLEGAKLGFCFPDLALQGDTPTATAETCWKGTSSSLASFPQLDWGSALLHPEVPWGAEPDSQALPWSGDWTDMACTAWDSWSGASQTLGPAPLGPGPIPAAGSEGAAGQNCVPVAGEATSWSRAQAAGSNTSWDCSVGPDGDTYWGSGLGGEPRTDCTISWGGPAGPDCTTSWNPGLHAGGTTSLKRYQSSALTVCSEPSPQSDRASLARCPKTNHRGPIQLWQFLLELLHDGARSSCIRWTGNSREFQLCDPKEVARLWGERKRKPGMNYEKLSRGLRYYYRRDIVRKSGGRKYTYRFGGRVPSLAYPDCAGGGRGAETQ
# How it was run: as §1
# ELF3 = target: T11, ELF3 (Homo sapiens, UniProt P78545 1-371); settings: protein: recombinant; tags: N-terminal GST; dsDNA, one strand shown
# T11 sequence: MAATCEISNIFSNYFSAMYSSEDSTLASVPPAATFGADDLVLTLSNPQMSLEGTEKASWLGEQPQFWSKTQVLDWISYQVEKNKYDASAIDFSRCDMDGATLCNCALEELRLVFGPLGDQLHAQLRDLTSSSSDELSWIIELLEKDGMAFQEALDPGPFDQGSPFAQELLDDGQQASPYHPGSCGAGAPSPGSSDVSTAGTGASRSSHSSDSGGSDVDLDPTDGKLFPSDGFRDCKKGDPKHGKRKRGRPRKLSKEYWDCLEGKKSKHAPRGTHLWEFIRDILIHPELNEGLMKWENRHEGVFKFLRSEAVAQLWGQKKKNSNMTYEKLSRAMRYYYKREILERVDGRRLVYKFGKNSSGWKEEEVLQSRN
# How it was run: as §1
# CRX = CRX (Homo sapiens, UniProt O43186 1-299); settings: protein: recombinant; tags: N-terminal GST; dsDNA, one strand shown
# How it was run: as §1
# ETV1 = ETV1 (Homo sapiens, UniProt P50549 1-477); settings: protein: recombinant; tags: N-terminal GST; dsDNA, one strand shown
# How it was run: as §1
# Chain of SPIB (Q01892 whole entry): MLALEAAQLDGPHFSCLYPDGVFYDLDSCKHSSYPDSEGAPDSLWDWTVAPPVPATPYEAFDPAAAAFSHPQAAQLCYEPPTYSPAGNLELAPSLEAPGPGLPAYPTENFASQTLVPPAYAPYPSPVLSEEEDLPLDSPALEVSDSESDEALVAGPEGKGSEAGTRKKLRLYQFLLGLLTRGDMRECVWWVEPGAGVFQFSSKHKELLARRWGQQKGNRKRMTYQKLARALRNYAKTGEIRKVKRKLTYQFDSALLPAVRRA
# Chain of CRX (O43186 whole entry): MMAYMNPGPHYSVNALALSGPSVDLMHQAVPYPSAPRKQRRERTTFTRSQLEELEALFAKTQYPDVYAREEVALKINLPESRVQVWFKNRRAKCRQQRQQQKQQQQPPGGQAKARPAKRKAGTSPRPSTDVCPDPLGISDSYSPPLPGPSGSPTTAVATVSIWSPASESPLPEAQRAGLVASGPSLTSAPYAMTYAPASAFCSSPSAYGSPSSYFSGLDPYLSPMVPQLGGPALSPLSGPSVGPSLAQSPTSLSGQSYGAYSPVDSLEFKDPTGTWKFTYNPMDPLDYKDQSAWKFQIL
# Chain of ELF1 (P32519 whole entry): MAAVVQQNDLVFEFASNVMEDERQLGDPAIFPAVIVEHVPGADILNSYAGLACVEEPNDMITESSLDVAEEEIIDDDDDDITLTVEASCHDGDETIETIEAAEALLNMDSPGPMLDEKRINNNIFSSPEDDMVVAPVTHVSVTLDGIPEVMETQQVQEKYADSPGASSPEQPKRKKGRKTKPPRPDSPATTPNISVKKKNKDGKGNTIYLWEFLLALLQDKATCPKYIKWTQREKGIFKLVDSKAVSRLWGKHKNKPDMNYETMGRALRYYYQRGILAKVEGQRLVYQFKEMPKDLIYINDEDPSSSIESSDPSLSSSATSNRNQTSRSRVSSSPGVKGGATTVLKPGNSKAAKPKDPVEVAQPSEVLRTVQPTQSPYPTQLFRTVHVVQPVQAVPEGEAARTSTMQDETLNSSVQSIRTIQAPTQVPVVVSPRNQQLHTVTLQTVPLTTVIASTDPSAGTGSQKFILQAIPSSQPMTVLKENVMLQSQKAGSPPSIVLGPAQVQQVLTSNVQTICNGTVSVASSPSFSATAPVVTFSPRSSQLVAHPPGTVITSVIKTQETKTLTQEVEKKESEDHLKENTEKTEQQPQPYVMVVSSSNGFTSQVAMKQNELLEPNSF
# Chain of ETV5 (P41161 whole entry): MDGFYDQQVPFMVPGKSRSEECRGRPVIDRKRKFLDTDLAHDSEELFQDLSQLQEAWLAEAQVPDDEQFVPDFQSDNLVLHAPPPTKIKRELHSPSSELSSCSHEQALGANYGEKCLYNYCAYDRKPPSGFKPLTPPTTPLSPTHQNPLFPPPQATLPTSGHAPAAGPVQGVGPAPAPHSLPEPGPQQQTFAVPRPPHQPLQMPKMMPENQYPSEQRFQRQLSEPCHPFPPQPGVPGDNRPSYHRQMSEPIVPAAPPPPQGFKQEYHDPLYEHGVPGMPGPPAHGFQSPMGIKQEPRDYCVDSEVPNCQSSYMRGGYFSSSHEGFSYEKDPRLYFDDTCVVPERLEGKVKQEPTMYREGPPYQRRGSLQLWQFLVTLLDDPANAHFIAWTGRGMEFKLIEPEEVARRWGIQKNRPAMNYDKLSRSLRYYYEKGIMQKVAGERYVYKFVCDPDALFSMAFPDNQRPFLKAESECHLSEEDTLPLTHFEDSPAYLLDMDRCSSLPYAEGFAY
# Chain of ELF4 (Q99607 whole entry): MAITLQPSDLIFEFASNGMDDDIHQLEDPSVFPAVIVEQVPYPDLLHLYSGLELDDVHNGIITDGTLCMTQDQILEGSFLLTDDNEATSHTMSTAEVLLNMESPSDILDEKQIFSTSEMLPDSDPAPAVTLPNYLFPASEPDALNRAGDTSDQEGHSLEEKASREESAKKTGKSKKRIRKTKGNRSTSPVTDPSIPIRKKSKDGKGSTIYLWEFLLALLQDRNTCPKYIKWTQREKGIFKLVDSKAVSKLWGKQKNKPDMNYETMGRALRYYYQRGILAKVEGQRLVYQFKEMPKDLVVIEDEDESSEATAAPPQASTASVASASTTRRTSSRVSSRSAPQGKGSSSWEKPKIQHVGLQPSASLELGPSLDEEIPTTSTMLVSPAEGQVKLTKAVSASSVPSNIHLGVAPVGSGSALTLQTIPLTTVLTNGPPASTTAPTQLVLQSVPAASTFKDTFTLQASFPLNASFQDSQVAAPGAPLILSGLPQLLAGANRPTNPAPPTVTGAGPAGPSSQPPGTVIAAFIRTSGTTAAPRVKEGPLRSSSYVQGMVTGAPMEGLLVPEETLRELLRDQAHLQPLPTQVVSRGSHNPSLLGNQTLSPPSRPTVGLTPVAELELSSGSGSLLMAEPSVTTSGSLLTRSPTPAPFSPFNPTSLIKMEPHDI
# Chain of HSF1 (Q00613 whole entry): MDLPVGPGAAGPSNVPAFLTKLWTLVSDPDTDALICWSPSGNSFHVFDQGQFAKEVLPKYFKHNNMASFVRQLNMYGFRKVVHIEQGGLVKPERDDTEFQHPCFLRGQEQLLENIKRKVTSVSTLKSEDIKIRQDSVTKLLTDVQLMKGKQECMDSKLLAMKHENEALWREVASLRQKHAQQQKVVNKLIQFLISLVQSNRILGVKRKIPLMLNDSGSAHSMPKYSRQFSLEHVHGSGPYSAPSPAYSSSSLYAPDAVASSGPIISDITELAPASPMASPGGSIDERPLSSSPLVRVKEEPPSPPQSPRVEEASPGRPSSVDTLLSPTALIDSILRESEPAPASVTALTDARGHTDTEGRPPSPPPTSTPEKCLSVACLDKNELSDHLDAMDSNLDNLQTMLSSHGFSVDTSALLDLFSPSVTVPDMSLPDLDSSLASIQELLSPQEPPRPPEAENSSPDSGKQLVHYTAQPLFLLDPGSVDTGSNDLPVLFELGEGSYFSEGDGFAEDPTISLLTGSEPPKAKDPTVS
# Chain of ETV1 (P50549 whole entry): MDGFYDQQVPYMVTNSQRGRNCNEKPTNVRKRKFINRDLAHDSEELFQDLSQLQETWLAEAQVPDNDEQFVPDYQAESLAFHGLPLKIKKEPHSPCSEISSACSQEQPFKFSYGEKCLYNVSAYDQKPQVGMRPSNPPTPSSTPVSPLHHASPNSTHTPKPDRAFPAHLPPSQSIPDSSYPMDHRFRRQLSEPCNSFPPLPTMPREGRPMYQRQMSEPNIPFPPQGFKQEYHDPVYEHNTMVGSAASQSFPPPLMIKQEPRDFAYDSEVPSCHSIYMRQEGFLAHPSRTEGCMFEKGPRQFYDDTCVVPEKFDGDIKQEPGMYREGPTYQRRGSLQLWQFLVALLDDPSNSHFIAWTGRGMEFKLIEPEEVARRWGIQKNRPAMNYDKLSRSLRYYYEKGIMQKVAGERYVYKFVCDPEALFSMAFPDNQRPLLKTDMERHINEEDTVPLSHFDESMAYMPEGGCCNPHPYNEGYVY
sequence,measurement,setting,value
GCCTTT,binding signal,FLI1,"1.33 fold enrichment (6-mer frequency, TF over GST control)"
same,binding signal,ELK1,"1.3 fold enrichment (6-mer frequency, TF over GST control)"
same,binding signal,GABPA,"1.32 fold enrichment (6-mer frequency, TF over GST control)"
same,binding signal,ERG,"1.2 fold enrichment (6-mer frequency, TF over GST control)"
same,binding signal,ELF1,"1.28 fold enrichment (6-mer frequency, TF over GST control)"
same,binding signal,EHF,"1.35 fold enrichment (6-mer frequency, TF over GST control)"
same,binding signal,SPI1,"1.49 fold enrichment (6-mer frequency, TF over GST control)"
same,binding signal,SPIB,"1.35 fold enrichment (6-mer frequency, TF over GST control)"
same,binding signal,ELK3,"1.27 fold enrichment (6-mer frequency, TF over GST control)"
same,binding signal,FEV,"1.41 fold enrichment (6-mer frequency, TF over GST control)"
same,binding signal,ETV5,"1.25 fold enrichment (6-mer frequency, TF over GST control)"
same,binding signal,HSF1,"1.24 fold enrichment (6-mer frequency, TF over GST control)"
same,binding signal,SPIC,"1.56 fold enrichment (6-mer frequency, TF over GST control)"
same,binding signal,ELF4,"1.36 fold enrichment (6-mer frequency, TF over GST control)"
same,binding signal,ELK4,"1.32 fold enrichment (6-mer frequency, TF over GST control)"
same,binding signal,ETV2,"1.53 fold enrichment (6-mer frequency, TF over GST control)"
same,binding signal,ELF3,"1.38 fold enrichment (6-mer frequency, TF over GST control)"
same,binding signal,CRX,"1.3 fold enrichment (6-mer frequency, TF over GST control)"
same,binding signal,ETV1,"1.34 fold enrichment (6-mer frequency, TF over GST control)"
